# According to PubChem BioAssay (NCI):
# About 83,000 compounds went through this panel and 20% of them were active in at least one assay; those are over-represented in the sample as a whole.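 Assay: single dose, 48 h. Readout: percent growth (0 = no net growth; negative = cell death). Active: <10.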 Values without a mark were called inactive. Calls of active or inactive are those of the source.
# Test system: SW-620 colon
# Assay: NCI-60 one-dose screen, 48 h (100 = growth as untreated, 0 = no growth, -100 = all killed)
# Details: 10 µM unless noted
# Method: Growth inhibition of the SW-620 human tumor cell line is measured as a screen for anti-cancer activity. Cells are grown in 96 well plates and exposed to the test compound for 48 hours. Compounds are tested at a single concentration, which is 10^-5 M for most compounds. The reported endpoint is percent growth (GI% or GIPRCNT), where numbers from 0 - 100% represent growth inhibition, and numbers from -100% - 0 represent cell death. For example, a value of 40 represents 60% growth inhibition. A value of 0 means no net growth occurred over the course of the experiment. A value of -40 indicates 40% of cells at the beginning of the experiment died by the end of the experiment. A value of -100 means all cells are dead at the end of the experiment.
# NCI-60 Human Tumor Cell Lines Screen was performed using the standard one-dose NCI protocol, which is described in more detail at https://dtp.cancer.gov/discovery_development/nci-60/default.htm.
# Compounds with GIPRCNT values below 10 were considered active. Activity score was based on GIPRCNT using the following formula: […]
# Score is 0 for GIPRCNT values of 100 or above, 50 for GIPRCNT values of 0, and 100 for GIPRCNT values of -100.
row,Structure (SMILES),growth
1,Cc1ccc2c(c1)C(=O)/C(=C\Nc1ccc(C(N)=O)cc1)C(O)O2 (stereo not given),93.2%
2,CCCCCCCC[Si](OCC)(OCC)OCC,105%
3,Cc1nn(-c2nc3ccccc3s2)c(C)c1Oc1ccccc1O,47.8%
4,Cc1cccc2nnc(-c3ccccc3)n12,112%
5,COc1cccc(/C=N\NC(=O)c2ccncc2)c1O,62.5%
6,Cn1c(=O)c2[nH]c(=S)n(Cc3ccccc3)c2n(C)c1=O,100%
7,O=C(O)C1CCN(S(=O)(=O)c2ccc(-c3ccccc3)cc2)CC1,98.2%
8,CC(=O)/C(=C/c1ccc(Cl)cc1)C(=O)c1ccccc1,61.3%
9,Nc1ccccc1C#Cc1ccccc1C#Cc1ccc(OCCCCCCOc2ccc(C#Cc3ccccc3C#Cc3ccccc3N)cc2)cc1,98.9%
10,O=C(CNC(=O)c1cccc2ccccc12)Nc1ccccc1Cc1ccccc1,25.5% [5 µM]
11,CC(C)=CCNc1ncnc2c1ncn2C1OC(COP(=O)(O)O)C(O)C1O (stereo not given),37.6%
12,Nc1nc2c(c(=O)[nH]1)C1(C(=O)Nc3ccccc31)c1c(nc(N)[nH]c1=O)N2,97.3%
13,CCCCCc1c(C)[nH]c(/C=C2\N=C(c3ccc[nH]3)C=C2Oc2ccccc2)c1C,-54% [100 µM] (active)
14,Cc1ccc(S(=O)(=O)NCCN2c3nc4ccccc4cc3Sc3cc4ccccc4nc32)cc1,87.7%
15,Cn1cnc([N+](=O)[O-])c1Sc1nc(N)nc2nc[nH]c12,50.7%
16,COc1ccc(/C=C2/SC(=Nc3c(C)nn(-c4ccccc4)c3N)NC2=O)cc1,18.5%
17,CC12CCC3C(=CCc4cc(O)ccc43)C1CCC2=O (stereo not given),106%
18,COCCCNS(=O)(=O)c1ncnc2nc[nH]c12,101%
19,OCc1n(Cc2ccc3ccccc3c2)cc[n+]1Cc1ccc2ccccc2c1,67.7%
20,NS(=O)(=O)c1ccc(N2CC(c3nc4ccccc4[nH]3)CC2=O)cc1 (stereo not given),104%

row,Structure (SMILES),growth
1,Cc1ccc2nc(SCC(=O)Nc3ccc(-c4nc5ccccc5s4)c(Cl)c3)[nH]c2c1,111%
2,Cc1ccc(-c2csc(N)n2)cc1,105%
3,COc1cc(/C=C\C(C)=N\Nc2ccccc2)ccc1O,106%
4,CN1C(=O)C(C2=NN(C=O)C(c3ccc(F)cc3)C2)C(=O)N(C)C1=O (stereo not given),98.8%
5,COP(=O)(OC)C(c1ccccc1)(c1ccccc1)c1ccccc1,98.1%
6,N#CC1c2ccccc2C=CN1C(=O)N(c1ccccc1)c1ccccc1 (stereo not given),21.8%
7,COc1cc(C(=O)c2cc3c(cc2C)OCO3)cc(OC)c1OC,25.6%
8,COc1ccc2[nH]c(=O)c(CNc3ccc(Nc4nccc(-c5ccc(Cl)cc5)n4)cc3)cc2c1,105%
9,COP(=O)(OC)C(c1ccc(O)cc1)(c1ccc(O)cc1)c1ccc(O)cc1,97.3%
10,Cc1cc(C)c2c(N)c3cccc(C)c3nc2n1,-1.92% (active)
11,O=C(/C=C/c1cccc(O)c1)c1cccc(-n2cc(-c3ccccc3)[nH]c2=O)c1,-32.1% (active)
12,COc1ccc2c(c1)[n+](=O)c(/C=C/C(=O)c1cc(OC)c(OC)c(OC)c1)c(C)n2[O-],21.7%
13,O=c1c2ccccc2c2nccn2c2cc(Cl)ccc12,80.7%
14,CCOC(CNCc1cc(C)c2[nH]c3ccccc3c2c1C)OCC,95.1%
15,CCN(CC)CCOCC[C@H]1CC[C@H]2[C@@H]3[C@H](C)Cc4cc(OS(N)(=O)=O)ccc4[C@H]3CC[C@]12C,-77.5% (active)
16,CCCCCCCCCCCCC1CCCC(C)C1 (stereo not given),101%
17,C=C(CN1CCc2c([nH]c3ccccc23)C1)c1ccc(C(=O)Nc2ccon2)cc1,102%
18,CN1CCN(CCCOc2ccc3ncnc(Nc4ccc(OCc5cccc(F)c5)c(Cl)c4)c3c2)CC1,-78.7% (active)
19,CN(C)CCCN=c1cc2c(=O)n(CCCN(C)C)c(=O)c3c(NCCCN(C)C)cc4c(O)n(CCCN(C)C)c(=O)c1c4c3-2,-14.6% (active)
20,COC(=O)c1c(NC(=O)CSc2nnnn2-c2ccc(OC)cc2)sc(C)c1C,96.2%
